Measured values: PubChem BioAssay (NCI)
About 79,000 compounds went through this panel and 15% of them were active in at least one assay; those are over-represented in the sample as a whole. No stated cut-off is given here; in the data, active means growth inhibition above about 70%; inactive means the rest.

What was measured:
[1] = NCI Yeast Anticancer Drug Screen. Data for the rad50 strain (AID 155);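 further: 0% = growth of vehicle-only cultures of the same strain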; conditions: S. cerevisiae rad50 strain growth inhibition; at 50.0 µM; stronger effect = higher value
Procedure, shortened: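 Vehicle-treated cultures provide the reference for the growth inhibition reported for compound-exposed, repair-deficient yeast.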

[2] = NCI Yeast Anticancer Drug Screen. Data for the mec2-1 strain (AID 157); conditions: S. cerevisiae mec2-1 strain, at 50.0 µM, stronger effect = higher value
Procedure, shortened: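 Vehicle-treated cultures served as reference for growth inhibition of compound-exposed mec2-1 yeast.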

[3] = NCI Yeast Anticancer Drug Screen. Data for the sgs1 mgt1 strain (AID 161);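 further: 0% = growth of cultures given vehicle only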; conditions: S. cerevisiae sgs1 mgt1 strain, at 50.0 µM, stronger effect = higher value
Procedure, shortened: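 Genetically altered yeast, compound exposure, growth inhibition relative to vehicle.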

[4] = NCI Yeast Anticancer Drug Screen. Data for the cln2 rad14 strain (AID 165);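 further: 0% = growth equal to vehicle treated cultures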; conditions: S. cerevisiae cln2 rad14 strain, at 50.0 µM, stronger effect = higher value
Procedure, shortened: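 Each compound was tested on cln2 rad14 yeast. Inhibition of growth was calculated against vehicle-exposed controls.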

[5] = NCI Yeast Anticancer Drug Screen. Data for the bub3 strain (AID 167); conditions: S. cerevisiae bub3 mutant strain, at 50.0 µM, stronger effect = higher value
Procedure, shortened: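 Mutant yeast screening strain plus compound; vehicle-treated cultures serve as the 0% inhibition reference.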

[6] = NCI Yeast Anticancer Drug Screen. Data for the mlh1 rad18 strain (AID 175); conditions: S. cerevisiae mlh1 rad18 strain growth inhibition; at 50.0 µM; stronger effect = higher value
Procedure, shortened: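 Vehicle-treated cultures served as the reference for growth inhibition in a yeast strain carrying DNA damage repair alterations exposed to each compound.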

Measured: growth inhibition

CC(=O)OCC1OC(SC2=NC(=O)CS2)C(OC(C)=O)C(OC(C)=O)C1OC(C)=O (stereo not given)
inactive: [1] 3.3% | [2] -1.8% | [3] 1.45% | [4] -6.6% | [5] -8.85% | [6] 17.4%

Cc1ccc(S(=O)(=O)N=Nc2c(O)[nH]c3c(Cl)cc(Cl)cc23)cc1
inactive: [1] -11.8% | [2] -18.8% | [3] 4.65% | [4] -1.2% | [5] -22.4% | [6] 23.2%

C=C(C)[C@@]1(OC(=O)c2cc([N+](=O)[O-])cc([N+](=O)[O-])c2)C[C@@H]2CCCC[C@@H]21
inactive: [1] -43.5% | [2] -26.1% | [3] -15.8% | [4] 5.8% | [5] -7.9% | [6] 2.1%

S=C1Cc2c(-c3ccccc3)cc(-c3ccc(Cl)cc3)nc2-c2ccccc2N1
inactive: [1] 8.75% | [2] -3.85% | [3] 5.65% | [4] 2.55% | [5] 6.75% | [6] -4.25%

Nc1c(S(N)(=O)=O)cc(S(N)(=O)=O)cc1S(N)(=O)=O
inactive: [1] 0.75% | [2] -20.6% | [3] -36% | [4] -24.6% | [5] -29.2% | [6] -16%

C=C1C(=O)OC2CC(C)C(C(CC(C)=O)OC(C)=O)=CCC12 (stereo not given)
inactive: [1] 0.6% | [2] 5.1% | [3] 3.6% | [4] 6.8% | [5] 6.1% | [6] -53.7%

CC(O)CNC(=O)Nc1ccccc1 (stereo not given)
inactive: [1] -26.9% | [2] -26.8% | [3] -9.8% | [4] -5.25% | [5] 3.95% | [6] -17.6%

CC(=O)C(C(=O)NCc1ccccc1)C(c1ccc2c(c1)OCO2)C(C(C)=O)C(=O)NCc1ccccc1 (stereo not given)
inactive: [1] -5.7% | [2] 1.25% | [3] -23.6% | [4] -17.3% | [5] -0.65% | [6] 0.45%

CCOC(=O)c1cnc2ccccc2c1
inactive: [1] 3.65% | [2] 6.8% | [3] 5.95% | [4] -44.9% | [5] -1.15% | [6] 3.3%

CCCCCCCCCCCCOc1ccc2ccccc2c1
inactive: [1] -7.2% | [2] 15.9% | [3] 0.85% | [4] -17.6% | [5] -6.45% | [6] -8.15%

CC1OC(OC2C(OC(=O)[C@]34CCC(C)(C)C[C@H]3C3=CC[C@@H]5[C@@]6(C)CC[C@H](OC7OC(CO)C(O)C(O)C7OC7OC(CO)C(O)C(O)C7O)C(C)(C)[C@@H]6CC[C@@]5(C)[C@]3(C)CC4)OCC(O)C2O)C(O)C(O)C1OC1OCC(O)C(O)C1O (stereo not given in full)
inactive: [1] -24.8% | [2] -41.2% | [3] -44.5% | [4] -33.8% | [5] -32.8% | [6] -23.1%

Nc1ccc(C(=O)NN2C(=O)C(Cl)C2c2ccccc2)cc1 (stereo not given)
inactive: [1] -30.2% | [2] -31.8% | [3] -62.5% | [4] -1.8% | [5] -30.4% | [6] -38.2%

Nc1nnc(N)c2nc(-c3ccccc3)c(-c3ccccc3)nc12
inactive: [1] 10.4% | [2] 16.4% | [3] 28.1% | [4] -14.8% | [5] 8.15% | [6] 20.9%

CCCCCCC(O)CCCCCCCCCCC(=O)O (stereo not given)
inactive: [1] -14.3% | [2] 0.1% | [3] 16.4% | [4] -25.4% | [5] -6.8% | [6] 19.7%

COC(=O)C(=O)C(C(=O)C=C(C)C)C(=O)C(=O)Nc1cccc(C(C)=O)c1 (stereo not given)
inactive: [1] -18.4% | [2] -8.25% | [3] -14.7% | [4] 16.4% | [5] -13.2% | [6] -26.2%

CCC(C)(CC)OC(=O)c1ccc([N+](=O)[O-])cc1
inactive: [1] -0.35% | [2] -0.45% | [3] 5.05% | [4] -7.4% | [5] 2.85% | [6] 43.3%

ClC(Cl)=C(Cl)C(Cl)(Cl)Cl
inactive: [1] -23.8% | [2] 20.9% | [3] 0.95% | [4] -16.5% | [5] -5.65% | [6] 5.4%

CCCC1(C)OCC(C)(C)CO1
inactive: [1] -1.05% | [2] 2.45% | [3] -13.3% | [4] -28.8% | [5] 3.85% | [6] 1.9%

O=S(=O)(c1ccc(NC(=S)N2CCOCC2)cc1)N1CCCCC1
inactive: [1] -3.45% | [2] 1.1% | [3] -10.1% | [4] 1.6% | [5] -5.95% | [6] 8.65%

CC(=C(C#N)C#N)c1ccccc1
inactive: [1] 11% | [2] 2.5% | [3] 13.1% | [4] 6.45% | [5] 2.8% | [6] 5.45%

CC(=O)OCCNc1ccccc1
inactive: [1] -5.05% | [2] 0.2% | [3] 10.2% | [4] -5% | [5] -2.75% | [6] 20.3%

CCCCCCCCCCCCOC(=O)NCCCl
inactive: [1] -53% | [2] -106% | [3] -57% | [4] -224% | [5] -27.6% | [6] -60.1%

O=C(Oc1ccc[nH]c1=O)C1CCC1
inactive: [1] -15.3% | [2] 3% | [3] -0.55% | [4] 2.7% | [5] 12.8% | [6] -4.75%

CC1(C)C=C(S(=O)(=O)c2ccccc2)Oc2ccccc2O1
inactive: [1] 15.3% | [2] 8% | [3] 24.2% | [4] 9.2% | [5] 47.8% | [6] 31.9%

Cc1cc(C)c2nc3c(c(C(O)C4CCCCN4)c2c1)CC/C3=C\c1ccc(Cl)cc1 (stereo not given)
inactive: [1] -28.8% | [2] -22.4% | [3] 16.9% | [4] -7.75% | [5] -23.9% | [6] -4.75%

Cc1c(Cl)cccc1NC(=O)C1CC(Br)C(Br)CC1C(=O)O (stereo not given)
inactive: [1] 1.5% | [2] 6.7% | [3] 1.5% | [4] -48.5% | [5] 9.35% | [6] 31.3%

Cc1cc(C)c(N)c(C(=O)O)c1
inactive: [1] -46.5% | [2] -34.6% | [3] -39.8% | [4] -16.1% | [5] -47% | [6] -15.9%

COc1ccc2c(c1)C(=O)C1CCC(=O)N1C2c1ccc2c(c1)OCO2 (stereo not given)
inactive: [1] -9.65% | [2] 18.3% | [3] 10.2% | [4] 5.9% | [5] 47.1% | [6] -0.3%

CC(C)(C)N(C/C=C/CN(Cc1ccccc1)Cc1ccccc1)C(C)(C)C
inactive: [1] 32.8% | [2] 16.2% | [3] 25.6% | [4] 10.8% | [5] 19.8% | [6] 22.7%

CCc1cc(-c2ccc(OC)cc2)c(C#N)c(=S)n1C1OC(CO)C(O)C(O)C1O (stereo not given)
inactive: [1] 4.9% | [2] -3.5% | [3] 6.4% | [4] 0.7% | [5] 3.35% | [6] 7.7%

CCOC(=O)C(C)(C)OC(C)=O
inactive: [1] 39.2% | [2] 21.4% | [3] 19.6% | [4] 13.8% | [5] 4.2% | [6] 2.15%

C/C(CC(=O)Nc1cccc([N+](=O)[O-])c1)=N\NC(=O)C[n+]1ccccc1
inactive: [1] 15.5% | [2] -16.9% | [3] -0.65% | [4] 19.1% | [5] 0.5% | [6] -3.35%

Oc1cc2c(cc1C(c1ccc3c(c1)OCO3)N1CCCC1)OCO2 (stereo not given)
inactive: [1] -4.9% | [2] -9.35% | [3] 8.25% | [4] -27.6% | [5] 19.8% | [6] 28.4%

Cc1cc(S(=O)(=O)Nc2n[nH]c(N)n2)c(Cl)cc1Cl
inactive: [1] -52% | [2] 1.55% | [3] -56% | [4] -51% | [5] 9.4% | [6] -48.5%

CC(C)(C)OC(=O)c1c2ccccc2cc2ccccc12
inactive: [1] 21.9% | [2] 12.4% | [3] 14% | [4] 14.2% | [5] 12.1% | [6] 10.3%

Cn1nnc(C(=O)O)n1
inactive: [1] -7.75% | [2] -4.35% | [3] -4.7% | [4] -19.8% | [5] -11.4% | [6] -10.8%

Cc1cc2nnnn2c2ccccc12
inactive: [1] -30.1% | [2] -20.6% | [3] -17.1% | [4] -2.35% | [5] -6.8% | [6] -19.8%

COc1ccc2nc(NC(=O)C(=O)C(C(=O)c3ccccc3-c3ccccc3)C3OC(=O)c4ccccc43)sc2c1 (stereo not given)
inactive: [1] -3.6% | [2] 9.75% | [3] -14.2% | [4] 0.7% | [5] -1.1% | [6] -16.1%

CCOC(=O)Nc1ccc(S(=O)(=O)c2ccc(Nc3ccnc4cc(Cl)ccc34)cc2)cc1
inactive: [1] 17.1% | [2] 10.2% | [3] 27.2% | [4] -35.8% | [5] 5.45% | [6] 47.8%

O=C(Cl)Cc1ccccc1[N+](=O)[O-]
inactive: [1] 14.5% | [2] 14.6% | [3] 12.4% | [4] 6.55% | [5] -20.4% | [6] 12.9%
